Assay results reported in PubChem BioAssay (NCATS).
Results filed as inconclusive are left out. A number with no mark means an inactive call. Activity calls are given as the source filed them. Calls come from the whole dose curve; as a rule, active = well fitted cell-killing curve with a large enough effect; inconclusive = small, poorly fitted or top-dose-only effect; inactive = no such curve, though single readings can be large or run the other way.
% is set by controls: 0 for no effect and ±100 for the full control effect; potency is the fitted concentration of half-maximal effect.

Assay: qHTS of pediatric cancer cell lines to identify multiple opportunities for drug repurposing: Primary screen for Saos-2 cells (AID 1347097); note: nearly all actives have a fitted effect of over 40% in size
Details: Saos-2 viability, CellTiter-Glo ATP luminescence, 48 h; series mostly up to 46 µM; activity change, negative = cytotoxic: at the top concentration
Excerpt: Drug repurposing or repositioning has been offered as a strategy for drug development in oncology programs. This approach has special potential for childhood cancers and other rare or orphan diseases, where the expected return on new drug development has been a disincentive to pharmaceuticals. […] In this project we exploit the poly-pharmacology of drugs to discover new indications via phenotypic screening of a panel of 19 well-characterized cell lines derived from solid tumors seen in children and adolescents. The goal is to identify approved drugs with previously unrecognized anticancer properties that has the potential to reveal new mechanisms and biological processes involved in carcinogenesis or drug resistance. We employed a titration-based paradigm (quantitative high-throughput screening or qHTS), where all compounds were tested at multiple concentrations for their effect on cell viability. Concentration-response curves (CRCs) were derived directly from the primary screen, and both potency and efficacy values were used to identify compounds with robust bioactivity profiles. We screened the NIH Chemical Genomics Center (NCGC) Pharmaceutical Collection (NPC) and Mechanism Interrogation Plate (MIPE) small molecule collections of approved and investigational compounds against these cell lines; and measured metabolically active cells after 48 hours of compound treatment as a proxy for cell viability. […] Assay Submitter: Nathalia J. Martinez, National Center for Advancing Translational Sciences, National Institutes of Health, Rockville, MD, USA; email: natalia.martinez@nih.gov Shen, M et al. Quantitative high-throughput phenotypic screening of pediatric cancer cell lines identifies multiple opportunities for drug repurposing. Oncotarget 2017 Dec 19;9(4):4758-4772. PMID 29435139.
The cells were obtained from University of North Carolina (UNC), Pediatric Preclinical Testing Program (PPT), and Coriell Institute (CI). qHTS cell viability assay: Cells were assayed in growth media at a density of 500-1,000 cells/well. Five microliters of cells were dispensed into 1,536-well, white, solid-bottom, TC-treated plates (Greiner Bio One) using a multidrop dispenser and incubated at 37 degrees C, 5% CO2, under a humidified atmosphere for 5 hours. Twenty-three nanoliters of compounds and controls (neutral control DMSO or positive control bortezomib at final concentration of 2.3 µM) were subsequently transferred by Kalypsys pintool. For primary screens, the MIPE collection was tested at 11-point dilutions (final concentrations range from 0.78 nM to 46 µM) and the NPC collection at 8-point dilutions (final concentrations range from 0.59 nM to 46 µM). Compounds tested in follow-up screens were assayed at 11-point dilutions. Cells were incubated for 48 hours, followed by addition of 3 µL of CellTiter-Glo (Promega). After a 15 min incubation at room temperature, samples were analyzed for luminescence intensity using a ViewLux High-throughput CCD imager equipped with clear filters.
With `C=CC(=O)N1CCC[C@@H](n2nc(-c3ccc(Oc4ccccc4)cc3)c3c(N)ncnc32)C1` the Potency was 11800 nM (active). With `CCNC(=O)Nc1ccc2ncc(Nc3ccc(C)cc3)nc2n1` the Potency was 18700 nM (active). `COc1ccc(CC2c3cc(OC)c(OC)cc3CC[N+]2(C)CCC(=O)OCCCCCOC(=O)CC[N+]2(C)CCc3cc(OC)c(OC)cc3C2Cc2ccc(OC)c(OC)c2)cc1OC` (stereo not given) gave an activity change, negative = cytotoxic of 4.71% [at 9.22 µM]. With `CCCCCCCCCC(=O)N[C@@H](Cc1c[nH]c2ccccc12)C(=O)N[C@H](CC(N)=O)C(=O)N[C@@H](CC(=O)O)C(=O)N[C@@H]1C(=O)NCC(=O)N[C@@H](CCCN)C(=O)N[C@@H](CC(=O)O)C(=O)N[C@H](C)C(=O)N[C@@H](CC(=O)O)C(=O)NCC(=O)N[C@H](CO)C(=O)N[C@@H]([C@@H](C)CC(=O)O)C(=O)N[C@@H](CC(=O)c2ccccc2N)C(=O)O[C@@H]1C` the “activity change, negative = cytotoxic” value was 98.6%. With `CC(=O)Nc1nc(C)c(-c2ccc(Cl)c(S(=O)(=O)NCCO)c2)s1` the Potency was 2960 nM (active). For `O=C(O)Cn1nnc(-c2cc(N3CCC(Oc4cc(F)ccc4Br)CC3)no2)n1`, the “activity change, negative = cytotoxic” value was -4.8%. With `O=C(Nc1ncc(-c2cc(C(F)F)nn2-c2c(Cl)cccc2Cl)s1)C1CC1` the Potency was 209 nM (active). For `OCCCNc1cc(-c2ccnc(Nc3cccc(Cl)c3)n2)ccn1`, the Potency was 148 nM (active). For `CCOc1cc2ncc(C#N)c(Nc3ccc(F)c(Cl)c3)c2cc1NC(=O)C=CCN(C)C`, the Potency was 2960 nM (active). With `Cc1ccc2nc(NC(=O)CSc3nc4c(c(=O)n3-c3ccccc3)SCC4)sc2c1` the Potency was 14800 nM (active). In the case of `CN(C1CCc2c(c3ccccc3n2CC(=O)O)C1)S(=O)(=O)c1ccc(F)cc1` (stereo not given), the “activity change, negative = cytotoxic” value is reported as -11.1%. In the case of `Cc1ccc(S(=O)(=O)Nc2cc(Cl)ccc2C(=O)Nc2nc(-c3ccccc3)cs2)cc1`, the Potency is reported as 14800 nM (active). For `Cc1nc2cnc3ccc(C#Cc4cccnc4)cc3c2n1-c1ccc(C(C)(C)C#N)cc1`, the Potency was 235 nM (active). For `O=C1CCC[C@@H]2[C@H]3CCC[N+]4([O-])CCC[C@@H](CN12)[C@@H]34` (stereo not given in full), the “activity change, negative = cytotoxic” value was -3.79%. In the case of `Cc1[nH]nc2ccc(-c3cncc(OC[C@@H](N)Cc4ccccc4)c3)cc12`, the Potency is reported as 2960 nM (active). For `O=c1c2ccccc2nc2n1CCc1c-2[nH]c2ccccc12`, the “activity change, negative = cytotoxic” value was -9.72%. For `COc1cc2c(Oc3ccc4[nH]c(C)cc4c3F)ncnc2cc1OCCCN1CCCC1`, the Potency was 29600 nM (active). With `Clc1cccc(-n2nnnc2NCc2ccccc2Oc2ccccn2)c1Cl` the “activity change, negative = cytotoxic” value was -12.3%. For `COc1cccc2nc(-c3cccs3)nc(NN3C(=O)C=C(C)C3=O)c12`, the Potency was 743 nM (active). In the case of `O=C(NCCS(=O)(=O)c1ccc(C(F)(F)F)cn1)c1ccc(Cl)cc1`, the “activity change, negative = cytotoxic” value is reported as 15.6%. For `CNC(=O)c1cc(Oc2ccc(NC(=O)Nc3cc(C(C)(C)C)nn3-c3ccc4ncccc4c3)c(F)c2)ccn1`, the Potency was 16600 nM (active). For `C#Cc1cccc(Nc2ncnc3cc(OC)c(OCCCCCCC(=O)NO)cc23)c1`, the Potency was 209 nM (active). In the case of `Nc1ccn([C@@H]2CS[C@H](CO)O2)c(=O)n1`, the “activity change, negative = cytotoxic” value is reported as 16.3% [at 92.7 µM]. In the case of `CN(c1ncccc1CNc1nc(Nc2ccc3c(c2)CC(=O)N3)ncc1C(F)(F)F)S(C)(=O)=O`, the Potency is reported as 6620 nM (active). With `CC(C)C[C@H](NC(=O)CNC(=O)c1cc(Cl)ccc1Cl)B(O)O` the Potency was 18700 nM (active). With `CC1COC2(CCN(c3nc(=O)c4cc(C(F)(F)F)cc([N+](=O)[O-])c4s3)CC2)O1` (stereo not given) the “activity change, negative = cytotoxic” value was 10.9%. For `O=C(O)C1(Cc2cccc(Nc3nccs3)n2)CCC(Oc2cccc(Cl)c2F)CC1` (stereo not given), the Potency was 14800 nM (active). For `CC(C)[C@H](C(=O)Nc1ccc(C(=O)NO)cc1)c1ccccc1`, the Potency was 1480 nM (active). In the case of `C=CCn1c(=O)c2cnc(Nc3ccc(N4CCN(C)CC4)cc3)nc2n1-c1cccc(C(C)(C)O)n1`, the Potency is reported as 1050 nM (active). For `Cc1[nH]c2ccccc2c1CCNCc1ccc(C=CC(=O)NO)cc1`, the Potency was 264 nM (active). For `COc1cccc(Nc2c(C(N)=O)cnc3c(C)cc(S(=O)(=O)c4cccc(C(=O)N(C)C)c4)cc23)c1`, the “activity change, negative = cytotoxic” value was 25% [at 16.1 µM]. For `Nc1ccccc1NC(=O)c1ccc(CNC(=O)OCc2cccnc2)cc1`, the Potency was 2350 nM (active). For `COc1cccc2c(NCc3ccccc3)nc(-n3c(N)nc4ccccc43)nc12`, the Potency was 3720 nM (active). In the case of `COc1cc(C(=O)N2CCC(N3CCN(C)CC3)CC2)ccc1Nc1ncc2c(n1)N(C)c1ccccc1C(=O)N2C`, the Potency is reported as 10500 nM (active). In the case of `CCN1CCN(Cc2ccc(-c3cc4c(N[C@H](C)c5ccccc5)ncnc4[nH]3)cc2)CC1`, the Potency is reported as 209 nM (active). In the case of `O=C(O)CO.[NH2-].[NH2-].[Pt+2]`, the “activity change, negative = cytotoxic” value is reported as 1.1%. For `CCn1nnc2c(N3CCOCC3)nc(-c3ccc(NC(=O)Nc4ccc(C(=O)N5CCN(C)CC5)cc4)cc3)nc21`, the Potency was 148 nM (active). In the case of `CC(C)c1ccc(Cn2ccc3c4c(N)nc(NC5CC5)nc4ccc32)cc1`, the Potency is reported as 4690 nM (active). With `Nc1nc(Nc2ccc(S(N)(=O)=O)cc2)nn1C(=O)c1c(F)cccc1F` the Potency was 13200 nM (active). With `CC(=O)OCCN1C(=O)c2c(C)nc3ccc(S(=O)(=O)N4CCOCC4)cc3c2C1=O` the “activity change, negative = cytotoxic” value was -4.73%.
